IL-1B inflam inh – inflammasome signaling inhibition, IL-1 beta readout. THP-1 LPS/ATP IL-1B secretion, AlphaLISA, 16 h; hits give low values. AID 743279. activity change, % at 57.5 µM. 4.7% of 360,000 active; in the data active = activity change below about -50%; inconclusive = mostly about -30% to -49%; note: % is set by controls: 0 for no effect and ±100 for the full control effect
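THP-1 cells pretreated 1 hr with compounds (up to 57.5 uM final), then stimulated with LPS (250 ng/mL final) plus ATP (1.25 mM final); secreted IL-1B measured by AlphaLISA after 16 hr, decreased signal indicating inhibition.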
TDP1 cell noCPT – qHTS for Inhibitors of human tyrosyl-DNA phosphodiesterase 1 (TDP1): qHTS in cells in absence of CPT; AID 686978, 2013; DT40 Tdp1-/- hTDP1 cells, no CPT, ATP luminescence, 48 h; 15% of 420,000 active; Potency, µM (highest dose often 46.2 µM), inactives show at the highest dose activity change, negative = growth inhibition, hits mostly inhibitors; note: potency is the fitted concentration of half-maximal effect; % is set by controls: 0 for no effect and ±100 for the full control effect; nearly all actives have a fitted effect of over 55% in size
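Luminescent ATP content (CellTiter-Glo) served as the growth readout. Knockout chicken DT40 cells expressing human TDP1 were exposed to compounds without camptothecin for a minimum 48 hr at 37 °C.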
Chronic BCR inh – inhibitors of chronic active B-cell receptor signaling; 0.05% of 340,000 active; AID 493014; Potency, µM (titrated, usually from 46.1 µM), without a hit: at the highest dose activity change, negative = inhibition, hits mostly inhibitors; ABC-DLBCL IkBa-CBG/CBR reporter, luminescence ratio, 4 h; active = well fitted inhibition curve with a large enough effect in the signal ratio, with a control signal flat, not every such curve was filed as active; inconclusive = small, poorly fitted or top-dose-only effect, or effect the other way, or a change in a side signal; the % refers to the signal ratio;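 note: potency is the fitted concentration of half-maximal effect; plate controls were basal doxycycline-induced cells for no effect and cells given 10 µM MG132 for full effect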
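TMD8 human ABC-DLBCL cells with doxycycline-inducible IκBα–green luciferase fusion and unfused red luciferase, in 0.5% FBS medium; compounds up to 46 uM, 4 h at 37C. Green/red luminescence ratio, filter-overlap corrected, fitted to concentration-response curves.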
SW480 rereplic – DNA re-replication induction in SW480 cells; SW480 DNA re-replication, Hoechst DNA content imaging, 48 h; Potency, µM (highest dose often 46.1 µM), inactives show at the highest dose re-replication activation, actives largely listed as activators; 1.8% of 340,000 active; note: potency is the fitted concentration of half-maximal effect; % of control where 0% means no effect; nearly all actives have a fitted effect of over 55% in size
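SW480 cells exposed to compounds for 48 hr at 37 C, 5% CO2, then Hoechst-stained 40 min. Nuclear DNA content imaged by fluorescence scanning (405 nm excitation, 500-530 nm emission); re-replication scored as increased high-intensity nuclei.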
DT40 TDP1 CPT – DT40-hTDP1 cell growth loss with CPT; AID 686979; 12% of 420,000 active; chicken DT40 Tdp1-/-;hTDP1 cells + 20 nM CPT, ATP luminescence, 48 h; Potency, µM (titrated, usually from 46.2 µM), for the others: at the top dose activity change, negative = growth inhibition, hits mostly inhibitors; note: potency is the fitted concentration of half-maximal effect; % is set by controls: 0 for no effect and ±100 for the full control effect; nearly all actives have a fitted effect of over 55% in size
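Chicken DT40 Tdp1-/- cells stably complemented with human TDP1 were seeded at 400 cells/well in medium containing 20 nM camptothecin, exposed to pin-transferred compounds, and grown at 37 °C for at least 48 hr. Viability was read as ATP luminescence.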
MCF10A rereplic – inducers of DNA re-replication in MCF 10A breast cells; MCF 10A DNA re-replication, Hoechst nuclear intensity, 48 h; Potency, µM (highest dose often 46.1 µM), without a hit: at the highest dose activity, positive = re-replication, usual class: activators; 2.9% of 350,000 active; AID 624296; note: potency is the fitted concentration of half-maximal effect; % of control where 0% means no effect; nearly all actives have a fitted effect of over 50% in size
Starred values were filed as active, the others as inactive; ? = inconclusive; . = no result given; [ ] = remark or other dose. Most compounds without a hit are left out; they make up all but 19% or so of the library. Unless noted, calls come from the whole dose curve; as a rule, active = well fitted curve in the direction sought with a large enough effect; inconclusive = small, poorly fitted or top-dose-only effect, or another doubt; inactive = no such curve, though single readings can be large; an effect the other way counts as inactive or inconclusive.

SMILES | IL-1B inflam inh | TDP1 cell noCPT | Chronic BCR inh | SW480 rereplic | DT40 TDP1 CPT | MCF10A rereplic
CCC(=O)Nc1nnc(S(=O)(=O)N(CC)c2cc(C)cc(C)c2)s1 | -4 | -5% | 1% | 10% | 3% | 11%
CCn1nc(NC(=O)c2cccnc2)c2cc3cccc(C)c3nc21 | -6 | -23% | 2% | ? | -20% | 7.1µM*
O=C(COC(=O)c1cncc(Br)c1)NCc1cccs1 | 9 | -26% | ? | -2% | -7% | -12%
CC(C)CC(=O)Nc1ccc(C(=O)COC(=O)C2CCC2)cc1 | -1 | 2% | 3% | -10% | -1% | 8%
Cc1ccc2nc(-c3cccnc3)c(Nc3ccccc3C)n2c1 | -52* | ? | 14% | 0% | 16µM* | 1%
CN(C)CCCN=c1cc(-c2ccccc2)oc2ccc(Cl)cc12 | -50* | ? | ? | 5% | 10µM* | 20%
COCCn1c(C)cc(C(=O)COC(=O)/C=C/c2ccc(OC)cc2OC)c1C | -13 | ? | ? | -10% | -3% | -10%
CCC(C)NC(=O)CCCn1c(=O)c2cccn2c2ccccc21 (centres undefined) | . | -10% | . | . | -28% | .
Cc1cc(N2C(=O)C(O)=C(C(=O)c3cc4ccccc4o3)C2c2cccc(Br)c2)no1 (centres undefined) | 4 | ? | 12% | -2% | ? | 18µM*
O=C(CCSc1ccccc1Cl)Nc1cccc([N+](=O)[O-])c1 | -150* | ? | ? | ? | -10% | ?
CN(C)CCCNC(=O)c1cc(S(=O)(=O)N2CCOCC2)ccc1F | 16 | -4% | ? | -3% | 9% | 13%
O=C(Cn1c(C(=O)N2CCc3ccccc3C2)cc2sccc21)c1ccccc1 | ? | ? | 5% | 2% | 29µM* | -2%
Cc1ccc(CNC(=O)CN2N=C(c3ccccc3)CCC2=O)cc1 | . | -18% | -6% | . | -21% | .
O=C(Nc1cccc(C(F)(F)F)c1)c1cccnc1N1CCN(CCO)CC1 | -28 | -19% | -10% | -6% | 10% | 10%
COCC(C)n1c(SCC(=O)N2CCCCC2)nc2ccccc2c1=O (centres undefined) | -18 | ? | 0% | 20% | ? | 30%
CCOC(=O)C1(C)CCCN1C(=O)c1ccc2ccccc2c1 (centres undefined) | 2 | 18µM* | . | . | ? | .
CCN(CC)S(=O)(=O)c1ccc(N/N=C/c2ccc(O)cc2O)nc1 | 82 | 5.8µM* | 2% | ? | 4.6µM* | ?
COC(=O)c1ccc(-c2sc3nc(N4CCOCC4)c4c(c3c2N)CCCC4)o1 | -9 | 26µM* | 4% | 0.63µM* | 18µM* | ?
COc1ccc(/C=C/C(=O)C2(O)CCCCC2)cc1OC | -91* | ? | 2% | ? | ? | ?
COc1ccc(CNC(=O)C[C@H]2C[C@H](C(=O)N3CCCCC3)[C@@]3(CCc4ccccc4)c4[nH]c5ccc(Cl)cc5c4CCN3C2=O)cc1OC | -16 | 10µM* | 1% | ? | 10µM* | 0%
Cc1ccc2c(c1)c1ncnc(N3CCC4(CC3)OCCO4)c1n2C | . | . | 0% | . | . | .
O=C(CCc1ccccc1)NNC(=S)NC(=O)c1ccc(Cl)cc1 | 14 | 23µM* | ? | -2% | ? | 21%
COc1ccc(NC(=O)Cn2cnc3ccc(S(=O)(=O)N4CCC(C)CC4)cc3c2=O)cc1Cl | . | 4.1µM* | . | . | 7.3µM* | .
Cc1ccc(S(=O)(=O)N/N=C\c2cc3c(cc2Br)OCO3)cc1 | 16 | ? | -2% | ? | ? | 4.6µM*
O=C(Nc1ccccc1F)Nc1cccnc1Cl | -10 | ? | . | 6% | ? | 1%
